# Screens from PubChem.
# aSyn UTR inh – MLPCN primary screen, SNCA 5' untranslated region; AID 1813; hit rate 0.82% among 300,000; alpha-synuclein 5'UTR reporter, inhibitor activity; inhibition, % (tested at 7.5 µM); in the data active = inhibition above about 60%; inconclusive = no clear call, values can overlap the other calls;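 note: H4 neuroglioblastoma cells stably carrying SNCA 5'UTR luciferase fusion; 0% = DMSO wells and 100% = positive control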
# PAX8 inh HTS – PAX8 transcriptional activity inhibition; hit rate 1.2% among 360,000; RMG-I TPO-luciferase reporter, SteadyGlo, 24 h; inhibition, % at 12.6 µM;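 active = mean replicate inhibition at least 60% with every replicate also reaching 60%; inconclusive = only one of the two criteria is met; inactive = mean below 60% and not all replicates reaching 60%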;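 note: luciferase light reporting Pax8 driven TPO promoter activity; plate controls were median of neutral control wells for no effect and mitoxantrone controls for full effect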
# LMP1 NFkB inh – reduces LMP1-driven NF-kappaB luciferase signal | LMP1-induced NF-kappaB luciferase reporter cells, luminescence | inhibition, % at 12.5 µM | hit rate 0.69% among 350,000; in the data active = inhibition above about 41%; inconclusive = no clear call, values can overlap the other calls;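 note: 0% = neutral control wells and 100% = reference inhibitor control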
# Shn3 3UTR inh – inhibitors of Schnurri-3 3'UTR reporter in osteoblasts | Clone20 osteoblast Shn3 3'UTR firefly luciferase, 24 h | inhibition, % at 12.5 µM | hit rate 0.52% among 360,000;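 active = mean inhibition of at least 75% with every replicate also reaching 75%; inconclusive = mean inhibition at least 75% but some replicate below; inactive = mean inhibition below 75%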;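 note: 0% = median of neutral control wells and 100% = pilot-screen positive control compound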
# MITF TRPM1 inh – inhibitors of MITF-driven TRPM1 promoter in melanoma cells; AID 488899; SK-MEL-5 TRPM1 promoter luciferase, 24 h; inhibition, % at 12.5 µM; hit rate 0.83% among 330,000;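 active = mean inhibition across replicates of 60% or more, whatever share of single replicates reaches that level; inconclusive = some that reach 60%, reason not given; inactive = mean inhibition across replicates below 60%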
# Active calls of the source: *; ? = inconclusive; · = no result given. The list is not random: actives were taken first. Their share in the collection is about 2.1%.
SMILES,aSyn UTR inh,PAX8 inh HTS,LMP1 NFkB inh,Shn3 3UTR inh,MITF TRPM1 inh
Cc1ccccc1-c1ccc([C@H]2[C@@H](CO)N3CCCCN(C(=O)Nc4cccc(F)c4)C[C@H]23)cc1,·,99.9*,·,·,·
Nc1ccc(OC(=O)Nc2ccc(O)cc2)cc1,91.4*,-43.9,29.4,14.2,45.1
COC(=O)c1ccc(-n2c(C)cc(C(=O)COC(=O)C3=COCCO3)c2C)cc1,·,-16.1,2.8,2.4,2.3
O=[N+]([O-])c1ccccc1-c1ccc(/C=N/n2cnnc2)o1,-35.3,·,9.3,14.1,0.7
Nc1nc2ccc(Br)cc2s1,·,-44.0,-4.3,-2.0,·
O=C(N/C(=C\c1ccc(Br)cc1)C(=O)N1CCOCC1)c1ccc(Br)o1,10.9,-9.2,-0.7,-13.3,1.3
CCOc1cccc(/C=N/Nc2ccc(S(=O)(=O)N(CC)CC)cn2)c1O,88.2*,?,57.2*,?,50.0
COC1OC(COCc2ccccc2)C2OC(C)(C)OC2C1O (configuration not stated),·,104.0*,·,·,·
Cc1cc(C)c(-n2nnnc2SCC(=O)c2cccs2)c(C)c1,-19.0,-7.9,5.2,13.6,-4.2
CCOc1ccc(N/C(SCc2cccc([N+](=O)[O-])c2)=C(/C#N)C(N)=O)cc1,-21.2,-9.5,-6.3,-0.8,-10.7
O=C(CCCC(=O)OCC(Cl)=C(Cl)Cl)Nc1ccc(F)cc1,-8.0,103.1*,-8.0,-9.5,-4.2
N#Cc1c(-c2ccc(Br)cc2)cc(-c2cccnc2)nc1N,13.4,-21.7,2.5,5.3,-2.9
CCC(C)(C)NC(=O)CN(C(=O)c1snc(C(N)=O)c1N)c1ccc(OC)c(OC)c1,·,·,6.0,-20.0,4.1
O=C(Nc1cccc(F)c1)N1CCCCN2[C@H](C1)[C@H](c1ccc(-c3ccncc3)cc1)[C@@H]2CO,·,-14.3,·,·,·
C[C@H](O)C#Cc1ccc2c(c1)O[C@H](CN(C)Cc1cncnc1)[C@@H](C)CN([C@@H](C)CO)S2(=O)=O,·,3.6,·,·,·
Cc1ccc(-n2c(=O)c3c(c4cc(C)ccc4n3C)n(CC(=O)NCC3CCCO3)c2=O)cc1 (configuration not stated),·,-9.9,48.9*,5.5,·
COc1cccc(N2CCN(C(=O)c3ccc(CS(=O)c4ccccc4C)o3)CC2)c1 (configuration not stated),108.0*,?,29.4,24.0,39.0
CCOC1=C2[C@H](c3ccccc3)N(S(=O)(=O)c3ccc(C)cc3)C(C(C)(C)C)[C@H]2C(C#N)(C#N)C(C#N)(C#N)C1 (some centres not stated),·,55.4,·,86.9*,·
CCOc1c(Br)cc(C2CC(=O)Nc3cc(OC)c(OC)cc32)cc1OC (configuration not stated),10.2,-4.8,-6.4,24.1,-5.8
O=C(Nc1cccc(F)c1)N1CCCCN2[C@@H](CO)[C@@H](c3ccc(-c4ccncc4)cc3)[C@@H]2C1,·,110.0*,·,·,·
CCn1c(=O)c2cc(C(=O)NCc3cccs3)sc2c2ccccc21,·,7.2,51.6*,-1.6,-9.2
CCOC(=O)Cc1csc(N/N=C/c2ccc(Cl)cc2)n1,40.8,-44.4,49.3*,23.2,6.9
Cc1cc(C)c(S(=O)(=O)/N=C2\C=C(Nc3ccc(C(=O)O)cc3)C(=O)c3ccccc32)c(C)c1,16.2,?,8.9,74.4,77.8*
Nc1ccccc1C(=O)NCc1ccc(F)cc1,9.4,0.9,-11.9,-34.1,5.9
COc1ccc(C2c3ccc4ccccc4c3Oc3ncn(CCCN(C)C)c(=N)c32)cc1 (configuration not stated),89.8*,10.1,-34.9,60.3,100.6*
SMILES,aSyn UTR inh,PAX8 inh HTS,LMP1 NFkB inh,Shn3 3UTR inh,MITF TRPM1 inh
COC(=O)c1ccc(C(=O)N(Cc2ccccc2)c2ccccc2)cc1,11.7,5.8,-5.1,13.0,-0.8
CCc1c(C)nc(SCC(=O)N2CCN(c3ccccc3OC)CC2)[nH]c1=O,9.2,13.1,0.0,9.6,-5.2
CCCNC(=O)N1CC2(C1)[C@@H](c1ccccc1)[C@@H](CO)N2Cc1cccc(Cl)c1,·,-1.9,·,·,·
COc1cc(NC(=O)c2cccc([N+](=O)[O-])c2)ccc1NC(=O)c1ccco1,-32.0,8.7,10.1,0.4,-12.6
N#CC1(NC(=O)COc2ccc3ccc(=O)oc3c2)CCCCC1,4.7,-8.4,-0.2,7.8,-3.6
Cc1nc(N)sc1-c1csc(Nc2cccc(O)c2)n1,-78.7,-52.3,-5.8,-49.3,-32.5
COc1cc(/C=N/NC(=S)NC2CC3C=CC2C3)cc(OC)c1OC (configuration not stated),10.2,2.3,4.3,-1.5,5.0
CC(C)=CCC/C(C)=C/CN1C(=O)N(c2ccc(F)cc2)[C@H]2C[C@@H](c3ccccc3)[C@@H](C)[C@@H](C(=O)N3CCOCC3)C[C@H]21,·,100.9*,·,·,·
Cc1cccc(N(Cc2ccccc2)C(=O)CCl)c1,-21.4,122.7*,1.6,25.0,39.9
